Measured values: PubChem BioAssay AID1159580 (chemical genetic matrix, 2015)
“And” between values parts separate entries of the source, which are not always exact repeats. Identical values can stand only once. About 2,000 (36%) of roughly 5,500 compounds were called active. Another 18% or so got no clear call; they are omitted. Cut-off read from the data, not from the text of the source: active = normalized growth mostly below about 0.91 (no sharp cut-off); inconclusive = no clear call, values can overlap the other calls; inactive = mostly above about 0.92. This is one part of the list.

Experiment: chemical genetic growth profiling, strain panel (AID 1159580);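 note: tested at 20 µM; growth read once vehicle control cultures reached saturation at 30 °C; 1 = growth at the plate median or of vehicle wells; lower values mean less growth of the strain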
Settings: S. cerevisiae deletion strains, growth OD

Measured: normalized growth

CC1(C)C(=O)[C@@H]2O[C@@H]2[C@@]2(C)C1C[C@@H](O)[C@]1(C)C2CC[C@@]2(C)[C@H](c3ccoc3)OC(=O)C3OC321 (stereo partly specified)
inactive: locus YAL021C, strain ccr4, stronger effect = lower value 0.981 | locus YAL026C, strain drs2, stronger effect = lower value 0.969 | locus YAL030W, strain snc1, stronger effect = lower value 0.982 | locus YBL061C, strain skt5, stronger effect = lower value 0.989 | locus YBR009C, strain hhf1, stronger effect = lower value 1 | locus YBR021W, strain FUR4, stronger effect = lower value 0.965 | locus YBR023C, strain chs3, stronger effect = lower value 0.998 | locus YBR171W, strain sec66, stronger effect = lower value 0.994 | locus YBR229C, strain ROT2, stronger effect = lower value 1 | locus YBR231C, strain swc5, stronger effect = lower value 0.995 | locus YBR279W, strain paf1, stronger effect = lower value 0.987 | locus YCL011C, strain gbp2, stronger effect = lower value 0.999 | locus YCL016C, strain dcc1, stronger effect = lower value 0.997 | locus YCL029C, strain bik1, stronger effect = lower value 0.988 | locus YCL061C, strain MRC1, stronger effect = lower value 1.01 | locus YCL069W, strain vba3, stronger effect = lower value 0.999 | locus YCR088W, strain abp1, stronger effect = lower value 1 | locus YDL005C, strain med2, stronger effect = lower value 0.987 | locus YDL035C, strain GPR1, stronger effect = lower value 0.998 | locus YDL040C, strain nat1, stronger effect = lower value 0.998 | locus YDL074C, strain BRE1, stronger effect = lower value 0.972 | locus YDL101C, strain DUN1, stronger effect = lower value 1 | locus YDL134C, strain PPH21, stronger effect = lower value 0.989 | locus YDL185W, strain tfp1, stronger effect = lower value 0.997 | locus YDL192W, strain arf1, stronger effect = lower value 0.988 | locus YDR001C, strain nth1, stronger effect = lower value 1 | locus YDR069C, strain doa4, stronger effect = lower value 0.999 | locus YDR101C, strain arx1, stronger effect = lower value 0.971 | locus YDR137W, strain rgp1, stronger effect = lower value 1 | locus YDR150W, strain NUM1, stronger effect = lower value 1 | locus YDR159W, strain sac3, stronger effect = lower value 0.998 | locus YDR162C, strain NBP2, stronger effect = lower value 1 | locus YDR195W, strain ref2 0.989 | locus YDR297W, strain sur2, stronger effect = lower value 0.99 | locus YDR318W, strain mcm21, stronger effect = lower value 0.974 | locus YDR334W, strain swr1, stronger effect = lower value 0.989 | locus YDR335W, strain msn5, stronger effect = lower value 0.987 | locus YDR388W, stronger effect = lower value 0.991 | locus YDR392W, strain spt3, stronger effect = lower value 0.984 | locus YDR502C, strain sam2, stronger effect = lower value 0.957 | locus YEL003W, strain gim4, stronger effect = lower value 1.01 | locus YEL037C, strain rad23, stronger effect = lower value 0.988 | locus YEL061C, strain CIN8 (second series), stronger effect = lower value 1 | locus YER015W, strain faa2, stronger effect = lower value 0.996 | locus YER016W, strain bim1, stronger effect = lower value 0.995 | locus YER110C, stronger effect = lower value 0.976 | locus YER111C, strain swi4, stronger effect = lower value 0.996 | locus YER155C, strain BEM2 (second series), stronger effect = lower value 1 | locus YER155C, strain BEM2, stronger effect = lower value 1 | locus YER167W, strain BCK2, stronger effect = lower value 1.01 | locus YFR010W, strain ubp6, stronger effect = lower value 1 | locus YGL078C, strain dbp3, stronger effect = lower value 0.985 | locus YGL086W, strain mad1, stronger effect = lower value 0.977 | locus YGL167C, strain pmr1, stronger effect = lower value 1.01 | locus YGL173C, strain kem1, stronger effect = lower value 1 | locus YGL227W, strain vid30, stronger effect = lower value 1 | locus YGL240W, strain doc1, stronger effect = lower value 1 | locus YGL248W, strain PDE1, stronger effect = lower value 0.998 | locus YGL253W, strain hxk2, stronger effect = lower value 1 | locus YGR135W, strain pre9, stronger effect = lower value 0.952 | locus YGR229C, strain SMI1, stronger effect = lower value 0.981 | locus YGR252W, strain gcn5, stronger effect = lower value 0.845 | locus YHR013C, strain ard1, stronger effect = lower value 0.993 | locus YHR027C, strain rpn1, stronger effect = lower value 0.997 | locus YHR030C, strain SLT2, stronger effect = lower value 1.02 and 0.977 | locus YHR079C, strain IRE1 (second series), stronger effect = lower value 0.991 | locus YHR079C, strain IRE1, stronger effect = lower value 0.986 | locus YHR094C, strain hxt1, stronger effect = lower value 0.989 | locus YHR129C, strain ARP1, stronger effect = lower value 1 | locus YHR142W, strain chs7, stronger effect = lower value 0.993 | locus YHR200W, strain rpn10, stronger effect = lower value 0.982 | locus YIL066C, strain RNR3, stronger effect = lower value 1.01 | locus YIL073C, strain SPO22, stronger effect = lower value 0.992 | locus YIL125W, strain kgd1, stronger effect = lower value 0.992 | locus YIR030C, strain dcg1, stronger effect = lower value 0.994 | locus YJL092W, strain hpr5, stronger effect = lower value 1 | locus YJL095W, strain BCK1 (second series), stronger effect = lower value 0.994 | locus YJL095W, strain BCK1, stronger effect = lower value 0.982 and 0.983 | locus YJL115W, strain asf1, stronger effect = lower value 0.989 | locus YJL129C, strain trk1, stronger effect = lower value 0.985 | locus YJL134W, strain LCB3, stronger effect = lower value 0.997 | locus YJL154C, strain vps35, stronger effect = lower value 0.999 | locus YJL164C, strain tpk1, stronger effect = lower value 0.981 | locus YJL166W, strain qcr8, stronger effect = lower value 0.983 | locus YJL168C, strain set2, stronger effect = lower value 0.985 | locus YJL187C, strain SWE1 (second series), stronger effect = lower value 0.984
